Bioassay records deposited in PubChem BioAssay by National Center for Advancing Translational Sciences (NCATS).
Compounds with a hit are over-represented: about 0.96% of the library has one in this group of screens.
A647 autofl: qHTS Assay for Spectroscopic Profiling in A647 Spectral Region; Compound fluorescence, A647 channel (570/671 nm), Tris buffer; max dye-equivalent concentration, M; 59,000 tested, under 10 active; AID 592, 2007;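 note: values scaled relative to a standard on each plate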
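Each compound's intrinsic fluorescence at 570 nm excitation and 671 nm emission is measured across its concentration series in 100 mM Tris, pH 8.0, after 15 min at room temperature, and reported relative to an A647 curve.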
TexasRed autofl: qHTS Assay for Spectroscopic Profiling in Texas Red Spectral Region | Compound fluorescence, Texas Red channel, 547/618 nm; hits give high values | max dye-equivalent concentration, M | 59,000 compounds, 0.06% hits; in the data active = max dye-equivalent concentration above about 10 nM; inconclusive = between about 1.1 nM and that limit
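Compound fluorescence was read after 15 min at room temperature in 100 mM Tris, pH 8.0, using 547 nm excitation and 618 nm emission across a concentration series. It was expressed as Texas Red dye-equivalent concentration from an on-plate standard curve.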
Rhodamine autofl: qHTS Assay for Spectroscopic Profiling in Rhodamine Spectral Region | Rhodamine-region fluorescence, 547/598 nm, Tris buffer; hits give high values | max dye-equivalent concentration, M | 59,000 compounds, 0.05% hits; in the data active = max dye-equivalent concentration above about 11 nM; inconclusive = between about 1.1 nM and that limit
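Intensities are converted to rhodamine-equivalent concentration using a six-point rhodamine standard on each plate. Compounds sit 15 min at room temperature in 100 mM Tris buffer, pH 8.0; read uses the 547/598 nm excitation/emission pair.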
Fluorescein autfl: qHTS Assay for Spectroscopic Profiling in Fluorescein Spectral Region; Compound autofluorescence, 480/540 nm, fluorescein-equivalent; hits give high values; max fluorescein-equivalent concentration, M; 59,000 compounds, 0.91% hits; in the data active = max fluorescein-equivalent concentration above about 10 nM; inconclusive = between about 1.1 nM and that limit
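Compounds were pin-transferred into 100 mM Tris buffer, pH 8.0, and incubated 15 min at room temperature. Fluorescence was read at 480 nm excitation/540 nm emission. Signals were normalized to an on-plate six-point fluorescein standard curve as dye-equivalent concentration.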
A488 autofl: qHTS Assay for Spectroscopic Profiling in A488 Spectral Region | 59,000 compounds, 0.1% hits | max dye equivalency, M | AID 591, 2007 | compound autofluorescence, A488 spectral region, dye equivalency; Compound Type: qHTS ECL - MLSMR
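Spectroscopic profiling in the A488 region: compounds in pH 8.0 Tris (100 mM), 15 min RT, CCD imaging with 480 nm excitation and 540 nm emission; responses normalized against A488 dye standards.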
Resorufin autofl: qHTS Assay for Spectroscopic Profiling in Resorufin Spectral Region; Compound fluorescence, resorufin region 547/598 nm, buffer; hits give high values; max dye-equivalent concentration, M; 59,000 compounds, 0.04% hits; AID 588, 2007
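Compounds in 100 mM Tris buffer, pH 8.0, incubated 15 min at room temperature, then read with 547 nm excitation and 598 nm emission filters. Fluorescence was converted to dye-equivalent concentration using an on-plate six-point resorufin standard curve.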
An asterisk follows results filed as active; i = inactive; u = inconclusive; ! = not active in a repeat. Unless noted, the rule behind the calls is not given here.

SMILES	A647 autofl	TexasRed autofl	Rhodamine autofl	Fluorescein autfl	A488 autofl	Resorufin autofl
CC(C)C[C@H](NC(=O)[C@@H](NC(=O)N[C@@H](Cc1ccccc1)C(=O)O)[C@H]1CCN=C(N)N1)C(=O)N[C@H](C=O)Cc1ccccc1	6.2e-09	i	i	u	i	i
CC(=O)C1=C(C)N=c2s/c(=C/c3ccc4c(c3)OCO4)c(=O)n2C1c1ccc(N(C)C)cc1 (configuration not stated)	2.5e-09	i	i	i	i	i
COC(=O)C(C#N)c1nc2ccccc2nc1N1CCCC1 (configuration not stated)	1e-09	i	i	i	i	i
Cc1ccccc1-n1c(=O)/c(=C\c2ccco2)s/c1=C(/C#N)C(=O)Nc1ccccc1	1e-09	i	i	1.37e-08M*	i	i
CCOC(=O)c1cc2c(=O)n3ccccc3nc2n(Cc2ccccc2)c1=N	2.03e-08	i	i	1.6e-07M*	u	i
C[C@H](N)C1CCC(C(=O)Nc2ccncc2)CC1 (some centres not stated)	1.07e-08	u	i	i	i	i
Nc1nonc1C(=O)NCCN=Cc1cc(Cc2ccccc2)cc(Br)c1O	1e-09	i	i	2.02e-08M*	i	i
COc1ccc(C2C(C(C)=O)=C(C)N=c3s/c(=C/c4ccc5c(c4)OCO5)c(=O)n32)cc1 (configuration not stated)	1.5e-09	i	i	1.21e-08M*	i	i
CCOC(=O)c1cnc(-n2nc(C)cc2C)nc1N(CC)CC	4.44e-08	i	i	1.14e-08M*	i	i
O=C(O)CCCNc1cc(N2CCC3(CC2)OCCO3)c2noc3c2c1C(=O)c1ccccc1-3	3.54e-08	1.05e-08M*	u	1.27e-08M*	i	u
CCCCCCNC(=O)C(C#N)c1nc2ccccc2nc1N1CCOCC1 (configuration not stated)	1.5e-09	i	i	4.12e-07M*	3.02e-08M*	i
CCC1=C/C(=C/N(C)c2ccccc2)C(=O)S1	5.18e-08	i	i	1.49e-08M*	i	i
COc1ccc2cc3c(N)c(C(=O)NCc4ccco4)sc3nc2c1	1e-09	i	i	2.36e-08M*	i	i
COc1cccc(Nc2ncc3nc(-c4ccc(Cl)cc4)c(=O)n(C[C@H]4CCCO4)c3n2)c1	1e-09	i	i	i	i	i
N#CC1=C(N)OC2=C(CCC/C2=C/c2ccoc2)C1c1ccoc1 (configuration not stated)	5.2e-09	u	i	1.37e-08M*	i	i
CC(C)c1ccc2c(c1)CC[C@@H]1[C@@](C)(CN)CCC[C@@]21C	1e-09	i	i	1.16e-08M*	i	i
Cn1c(=O)c2[nH]c(CS(=O)(=O)Cc3nc4c([nH]3)c(=O)n(C)c(=O)n4C)nc2n(C)c1=O	3.8e-09	u	i	1.22e-07M*	u	i
CCOC(=O)[C@H](CCc1ccccc1)N[C@@H](C)C(=O)N1[C@H](C(=O)O)C[C@H]2CCC[C@@H]21	2.65e-08	i	i	1.01e-08M*	i	i
CCOc1ccc(C2C=C(c3ccc(C)cc3)Nc3ncnn32)cc1 (configuration not stated)	5.4e-09	u	i	1.49e-08M*	i	i
CCCCOC(=O)CSc1nc(N)c(C#N)c(-c2ccc(OCC)cc2)c1C#N	1.4e-09	u	i	i	i	i
CCN1C(=O)/C(=C2/SC(C)=C(C)N2CC)SC1=S	1e-09	i	i	7.12e-08M*	u	i
O=C(O)[C@@H]1[C@@H]2C[C@H]3c4[nH]c5ccccc5c4CCN3C[C@@H]2CC[C@@H]1O	7.8e-09	i	i	1.67e-08M*!	i	i
CN1CCc2c(sc3c2C(=O)NC(/C=C/c2ccco2)N3)C1 (configuration not stated)	4.29e-08	i	i	1.33e-08M*	i	i
CC(C)C1Cc2c(C#N)c(N)sc(=S)c2CO1 (configuration not stated)	3.9e-09	i	i	1.28e-08M*	i	i
O=C1C2[C@@H](c3ccccc3)N[C@@H](c3ccccc3)C1[C@H](c1ccccc1)N[C@H]2c1ccccc1	1e-09	i	i	i	i	i
SMILES	A647 autofl	TexasRed autofl	Rhodamine autofl	Fluorescein autfl	A488 autofl	Resorufin autofl
COC(=O)[C@@H]1[C@@H]2C[C@H]3c4[nH]c5ccccc5c4CCN3C[C@@H]2CC[C@@H]1OS(=O)(=O)O	5.2e-08	i	i	u	i	i
C[C@@]12CCC(=O)C=C1CC[C@H]1[C@@H]2[C@@H](O)C[C@]2(C)[C@@H]1CC[C@@]2(O)C(=O)COC(=O)C1CCCC1	3.8e-08	i	i	u	i	i
Cc1nc2ccc(Cl)cc2nc(C)/c1=N\O	1.13e-08	u	i	1.08e-07M*	u	i
O=C(Cn1ccccc1=O)c1cccs1	1e-09	i	i	i	i	i
COc1cc(/C=C/C2=NC(=O)C(C)(C)O2)ccc1O	1e-09	i	i	2.98e-08M*	i	i
COc1ccc(CNc2nc(-c3ccc(N(C)C)cc3)nc3ccccc23)c(OC)c1	1e-09	i	i	i	i	i
CC(C)C1=CC2=CC[C@H]3[C@@](C)(CCC[C@]3(C)C(=O)O)[C@@H]2CC1	1.9e-09	i	i	i	i	i
Cc1nnc(SCc2ccccc2)n1N	2.95e-08	i	i	i	i	i
COc1cccc(Nc2ncc3nc(-c4ccccc4)c(=O)n(C[C@H]4CCCO4)c3n2)c1	2.4e-09	i	i	1.14e-08M*	i	i
Cc1ccc(C2NC(=O)c3c(sc4c3CCN(C)C4)N2)s1 (configuration not stated)	4.53e-08	i	i	1.64e-08M*	i	i
CCCCCCOC(=O)C(C#N)c1nc2ccccc2nc1N1CCOCC1 (configuration not stated)	3.6e-09	i	i	u	i	i
O=C1NC(=O)[C@@H]2C3c4ccccc4C=CN3[C@H](C(=O)c3cccs3)[C@H]12 (some centres not stated)	1.4e-09	i	i	2.37e-08M*	i	i
COC(=O)/C=c1/sc2n(c1=O)CCN=2	1.84e-08	i	i	i	i	i
O=c1oc2c(CN3CCCCC3)c(O)ccc2cc1-c1nc2ccccc2[nH]1	1e-09	i	i	2.83e-06M*	1.4e-07M*	i
CN1CCc2c(sc3c2C(=O)NC(c2ccccn2)N3)C1 (configuration not stated)	4.8e-08	1.25e-08M*	u	5.58e-08M*	u	u
C=C[C@@H]1CN2CC[C@@H]1C[C@H]2[C@H](O)c1ccnc2ccc(OC)cc12	7e-09	i	i	i	i	i
O=C1OCCN1/N=C\c1ccc([N+](=O)[O-])o1	1.87e-08	u	i	3.11e-08M*	i	i
Cc1ccc([C@@H]2C3COCC=C3C(C#N)=C(N)C2(C#N)C#N)o1 (some centres not stated)	1.94e-08	i	i	1.16e-08M*	i	i
